In the supplement of paper PMC3334620:
Over roughly 33,000 sequences, “E-score (-0.5 to 0.5)” has its median near -0.035; the highest 2% begin near 0.35. The list comes from a sample in which the highest values are over-represented; it also holds similar and randomly drawn sequences.

Biological target: T1, Pdr3 (UniProt P33200)
T1 sequence: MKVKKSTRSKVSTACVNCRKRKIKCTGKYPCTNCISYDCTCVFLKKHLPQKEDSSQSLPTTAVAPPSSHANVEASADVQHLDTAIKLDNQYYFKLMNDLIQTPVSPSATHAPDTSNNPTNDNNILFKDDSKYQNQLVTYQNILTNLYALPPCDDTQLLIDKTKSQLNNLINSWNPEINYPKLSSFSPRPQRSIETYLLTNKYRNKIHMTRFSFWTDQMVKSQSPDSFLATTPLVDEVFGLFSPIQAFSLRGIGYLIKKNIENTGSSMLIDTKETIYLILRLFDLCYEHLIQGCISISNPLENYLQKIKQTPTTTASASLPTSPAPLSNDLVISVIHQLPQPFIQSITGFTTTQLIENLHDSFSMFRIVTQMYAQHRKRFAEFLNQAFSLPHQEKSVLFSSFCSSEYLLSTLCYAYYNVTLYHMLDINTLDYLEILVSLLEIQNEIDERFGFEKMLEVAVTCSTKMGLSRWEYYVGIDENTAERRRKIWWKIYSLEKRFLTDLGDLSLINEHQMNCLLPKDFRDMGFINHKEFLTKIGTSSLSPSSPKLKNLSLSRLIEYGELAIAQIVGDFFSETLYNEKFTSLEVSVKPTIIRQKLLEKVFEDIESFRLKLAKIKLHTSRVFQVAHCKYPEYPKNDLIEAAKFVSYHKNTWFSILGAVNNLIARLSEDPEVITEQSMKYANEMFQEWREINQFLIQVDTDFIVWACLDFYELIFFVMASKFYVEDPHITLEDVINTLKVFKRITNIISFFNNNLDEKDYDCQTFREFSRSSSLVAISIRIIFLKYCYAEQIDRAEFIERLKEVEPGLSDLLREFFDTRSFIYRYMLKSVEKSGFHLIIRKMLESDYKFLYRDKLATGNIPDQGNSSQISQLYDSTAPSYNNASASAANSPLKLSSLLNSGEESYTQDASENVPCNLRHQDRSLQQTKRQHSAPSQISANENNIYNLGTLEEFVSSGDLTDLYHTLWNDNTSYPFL
Experiment: PBM E-score (8-mer binding enrichment) (E-score (-0.5 to 0.5)); higher = stronger / more preferred TF binding
Conditions: protein concentration: 200 nM; construct: GST-full length
Procedure: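 Universal 'all 10-mer' protein binding microarrays (Agilent AMADID 015681) probed with GST-tagged S. cerevisiae TFs (full-length or DBD) made by in vitro transcription/translation (PURExpress), about 100-200 nM. Bound TF was detected with fluorescent anti-GST. Each ungapped 8-mer (which stands for itself and its reverse complement) is scored by the PBM enrichment score (E-score), a modified Wilcoxon-Mann-Whitney statistic from -0.5 to +0.5, computed with the Universal PBM Analysis Suite. Scale: above 0.35 generally sequence-specific binding.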

Sequence | PBM E-score
AGAGGCCG | -0.105
AACCGCGA | 0.277
AAAACTCT | -0.109
ACCTACGC | -0.0495
CTGAAATC | 0.0707
GCGGAGTA | 0.245
CCGCCGGC | 0.401
CCCCCGAA | -0.0602
GCTCGAAA | 0.0413
CAGTTTCC | 0.253
GATGGAAC | 0.06
ACTACGCA | -0.236
GAGTGATC | 0.0656
CGTGCAGA | -0.148
GATCCATC | 0.232
ACCCAGAG | -0.132
CGGTACCC | -0.0572
CCCGGACA | 0.362
CATTCCGG | 0.451
ACCGCGGT | 0.4
CACCGCGA | 0.032
CGGTCCGA | 0.378
CAGGGGGA | -0.286
CGCGGCAC | 0.385
ATGCAAGC | -0.0447

Sequence | PBM E-score
CACCGACC | 0.0698
AGATCGTA | -0.304
CGGGAAGC | 0.282
ATTTCCTC | 0.154
GGCAAACC | -0.147
ACTCAACC | -0.035
AGGCAACG | 0.00606
TCAACGCA | -0.0152
ACGCTATG | -0.187
CGGAGCAA | 0.338
CTATCTAA | 0.00128
ACGAGGCC | -0.0311
CCGCGGTA | 0.473
ACTCGGAT | 0.256
CCCGCCCA | 0.231
ACAGCCCG | 0.0226
AGCTCGGA | 0.316
CTACGGAC | 0.0596
GTCCCGGA | 0.394
GCTGTACC | -0.00444
CCTGCAGA | -0.0209
AATATTCG | 0.0118
ACGGCACC | -0.0873
ATCCTTGG | -0.0819
CCGGGTTC | 0.411

Sequence | PBM E-score
GGGCGGAA | 0.414
CCTACGGA | 0.239
GGTCAAAC | 0.0507
GATACGGA | 0.357
ACCTTAGT | -0.174
ATTGTCGG | 0.193
CATTCGGA | 0.356
AGCCGGGG | 0.152
AGCCGGTC | -0.0317
AGGATTCC | 0.223
ATCCCCCG | 0.278
CGGATCCC | 0.374
GTACCGGA | 0.318
CGGTCGAG | -0.014
CATTTCTC | 0.0391
CATTAGAG | -0.234
AGAGGGGC | -0.138
ACCGGAAT | 0.411
CTCCTCAA | -0.152
ACTTCGGA | 0.318
GCCGGATA | 0.368
CGGGGGCC | 0.142
AACGGATG | 0.283
CCGAAGAG | 0.129
CTTCCTGA | 0.0336

Sequence | PBM E-score
AAGGGGAG | -0.118
AGAGATCG | -0.137
GGGATCAC | -0.0461
GCGGCTTA | -0.0127
ACTACGGA | 0.362
AGATCCCT | -0.142
ATCCGTGA | 0.306
CATCCGCC | 0.345
AGGAAATC | 0.0849
CCGGAATC | 0.471
CCCGGGCC | 0.397
AGATCGGG | 0.0992
CCCGGAAG | 0.419
AAACTCTT | -0.264
ATATCCCG | 0.357
ACGACACC | 0.0551
AACCGCCA | -0.0357
ATATAAGG | 0.167
CCGGACCA | 0.337
ACCCACAG | -0.278
CACGGATA | 0.373
TCAGTAAA | -0.00839
ATGTTCGC | -0.165
TGGGAACA | 0.0839
TGGAAAAA | 0.0433

Sequence | PBM E-score
AGGGACAG | -0.3
CTGGAACA | 0.117
AATCCGGG | 0.354
CGCTGTAG | -0.00377
AGCTTCCG | 0.416
TATTTACA | -0.097
AACTGATA | 0.0335
CTGCGGCA | 0.0359
ACCCCGGA | 0.352
CGGAAGCC | 0.416
CTGTTGAC | -0.162
CAGGCGTA | -0.145
ATCGACCA | -0.176
ACCGCGCG | 0.397
AGCGGGGG | -0.158
AAGTGAGG | -0.173
ATGGAAGA | -0.243
CTGAATTC | -0.136
CATGAAAC | 0.0519
CCGGAAAG | 0.414
CGAGATAC | 0.128
TCCGGACA | 0.447
AATCGGAG | 0.276
ATCACGGG | 0.0804
AGCCCGGA | 0.355

Sequence | PBM E-score
CCTTGGCG | -0.0565
CCGGACAA | 0.329
ACTTCCCG | 0.291
GTAACCGA | 0.0824
TGGATAAA | 0.103
TCTGTGAA | -0.0705
CGGTTGGC | 0.161
AGCCTAAT | -0.208
AAGAGCCC | -0.00683
ACGGGACG | 0.295
CCAACTGC | 0.0661
AGCACGAG | 0.0609
CCCCCTAG | -0.342
GGGAAGCA | -0.0013
AGTCTCGG | 0.101
ATCCCACC | 0.266
CGATTCCA | 0.112
GATTCCCA | 0.0551
AGCTTCCC | -0.0703
TAACGGGA | 0.237
ACCCGGGG | 0.357
GGTTCCCA | -0.0344
ACAAAGTA | -0.0427
ATTCCGGC | 0.448
GCGACACA | -0.0561

Sequence | PBM E-score
ATTTCCGA | 0.338
AATCTGCT | -0.15
AGGAAAAA | -0.157
GCGGGGCA | 0.129
GGAAGATA | 0.234
CTAGGTTC | 0.154
TGTCGTAA | -0.113
ACCCGGGT | 0.446
CCGGATAC | 0.351
CGGAACTC | 0.452
CGCTATCA | 0.0421
CCGGACTC | 0.363
GCCGGAAC | 0.476
AAATTCAT | -0.0189
CTTGTTCC | 0.207
ACATCCGA | 0.259
ACGTGGAA | -0.0114
CCGGTCCC | 0.312
ATCAGCGC | 0.207
ACGCGGTA | 0.0327
CGGAATAA | 0.422
CGCGAGCG | 0.106
AACAGCAT | -0.0321
